# Laboratory results published in PubChem BioAssay.
# Calls of active or inactive are those of the source.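 Rule for the calls, unless noted: active = NADPH fluorescence slope more negative than the mean of all samples by about 3 SD, 99.7% confidence; inactive = the rest.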
# Assays:
# [1] = inhibitors of TNFa-induced NFkB p65 translocation, primary screen, imaging, HUVEC, MLSMR starter and 10KST1 sets (AID 438;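 active = inhibition above 20% together with a positive visual image hit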;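 note: compound added about 3h40 before a 20 min TNFalpha stimulation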;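 for inhibition: signal is the nuclear over cytoplasmic p65 intensity ratio per well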); conditions: HUVEC TNFa-induced p65 nuclear translocation; cell count: measured here: nuclei count (cytotoxicity indicator), at 2.08 µM; inhibition: at 2 µM, stronger effect = higher value, 0% TNFa-plus-vehicle, 100% no-TNFa wells
# [2] = reduction of polyQ htt aggregates in cells – imaging, exon1htt(103Q)mCFP cells, high-content imaging, primary screen (AID 483;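 active = visual image review flags a hit and inhibition of aggregation exceeds 20%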;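 note: compound exposure lasted 3 days before fixation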;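 for nuclei count: percent of the per-plate median nuclei count of sample wells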); conditions: exon1htt(103Q)mCFP cell line, aggregate imaging, at 2 µM; inhibition of aggregation: stronger effect = higher value; nuclei count: measured here: cell count, toxicity
# [3] = endothelial E-selectin expression blockers – imaging, HUVEC, immunofluorescence, MLSMR starter and 10KST1 sets, primary screen (AID 487;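 active = visually confirmed hit in the image check and inhibition above 20%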;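 for inhibition: signal is fraction of cell area covered by stained E-selectin grains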;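 for nuclei count: 100% = median nuclei count of all wells on the same plate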); conditions: HUVEC TNFalpha-induced E-selectin immunofluorescence imaging, at 2 µM; inhibition: stronger effect = higher value; nuclei count: measured here: cell number, toxicity
# [4] = target: Voltage-gated potassium channel subunit beta-2 (Rattus norvegicus) (UniProt P62483); assay: inhibitors of rat Kvbeta2 reductase activity – biochemical, NADPH fluorescence, primary screen (AID 622;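 active = fluorescence slope higher than the sample average by over 3 SD, cut at about -0.22 in these data, passing the limit was not always enough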;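 note: slope of raw intensity against log time taken from 70 to 1610 s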); conditions: recombinant KvBeta, 4-cyanobenzaldehyde reduction, at 10 µM, stronger effect = higher value
# [5] = target: Voltage-gated potassium channel subunit beta-2 (Rattus norvegicus) (UniProt P62483); assay: enhancers of rat Kvbeta2 NADPH turnover – biochemical, NADPH fluorescence, primary screen (AID 623); conditions: Recombinant KvBeta, NADPH fluorescence decrease slope, 10 min; at 10 µM; stronger effect = lower value;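 note: fluorescence intensity change per second fitted from 20 to 320 s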
# [6] = target: Alpha-2C adrenergic receptor (Homo sapiens) (UniProt P18825); assay: compounds altering alpha2C-coupled GIRK flux – cell-based, HEK293 alpha2C/GIRK1/2, thallium flux, primary screen (AID 624;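 active = fluorescence slope after compound addition differing from the mean of all screened samples at 99.7% confidence, in either direction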;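 note: slope of fluorescence ratio to pre-addition baseline per second over 15 to 24 s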); conditions: thallium flux BTC fluorescence, at 10 µM, actives lie on both sides
# [7] = blockers of RIG-like receptor reporter activation – cell-based, Sendai virus stimulus, luciferase, 10K MLSCN set, TLR/RLR signaling modifier project, primary screen (AID 602276;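 active = inhibition at or above 50% at 10 µM; inactive = inhibition below 50%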;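 note: firefly luciferase from ISG56 promoter only with Renilla not read in this screen; 0% = Sendai virus plus DMSO and 100% = medium plus DMSO without virus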); conditions: HEK293 RL24 IRF3 luciferase reporter, at 10 µM, stronger effect = higher value
# [8] = TLR3 IRF3 reporter activation blockers – cell-based, poly I:C stimulus, luciferase, 10K MLSCN set, primary screen (AID 602277;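 active = inhibition of the reporter signal at or above 50%; inactive = inhibition below 50%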); conditions: HEK293-TLR3 RL24 IRF3 luciferase reporter, at 10 µM, stronger effect = higher value
# Alpha-2C adrenergic receptor (Homo sapiens), sequence (P18825 whole entry, looked up): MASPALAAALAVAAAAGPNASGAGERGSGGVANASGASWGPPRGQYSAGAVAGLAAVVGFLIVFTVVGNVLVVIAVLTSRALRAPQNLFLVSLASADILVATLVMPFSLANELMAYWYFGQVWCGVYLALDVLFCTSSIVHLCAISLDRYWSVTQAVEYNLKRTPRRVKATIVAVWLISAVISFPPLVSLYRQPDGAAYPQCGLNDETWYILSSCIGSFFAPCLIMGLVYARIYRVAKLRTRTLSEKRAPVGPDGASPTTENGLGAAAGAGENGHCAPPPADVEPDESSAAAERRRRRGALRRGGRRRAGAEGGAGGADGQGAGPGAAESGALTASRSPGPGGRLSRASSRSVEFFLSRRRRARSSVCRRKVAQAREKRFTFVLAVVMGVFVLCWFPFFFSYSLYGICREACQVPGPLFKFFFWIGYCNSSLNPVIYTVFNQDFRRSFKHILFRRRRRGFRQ
# Voltage-gated potassium channel subunit beta-2 (Rattus norvegicus), sequence (P62483 whole entry, looked up): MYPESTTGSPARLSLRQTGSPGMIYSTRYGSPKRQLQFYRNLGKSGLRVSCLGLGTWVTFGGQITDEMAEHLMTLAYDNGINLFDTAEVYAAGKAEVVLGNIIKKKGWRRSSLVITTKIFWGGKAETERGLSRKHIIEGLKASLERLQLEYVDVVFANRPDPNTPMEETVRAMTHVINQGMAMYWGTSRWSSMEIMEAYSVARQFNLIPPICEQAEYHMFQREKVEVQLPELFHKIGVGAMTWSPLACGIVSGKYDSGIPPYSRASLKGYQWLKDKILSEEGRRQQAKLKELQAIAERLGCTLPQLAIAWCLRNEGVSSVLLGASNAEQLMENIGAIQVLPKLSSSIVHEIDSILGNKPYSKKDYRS
SMILES,cell count [1],inhibition [1],inhibition of aggregation [2],nuclei count [2],inhibition [3],nuclei count [3],fluorescence slope [4],NADPH fluorescence slope [5],slope [6],inhibition [7],inhibition [8]
COc1ccc(CCNC(=O)CSc2nncn2N)cc1OC,641,-3.2% (inactive),24.1% (inactive),81.6%,-29.4% (inactive),122%,-0.345 (inactive),-1.6e-05 (inactive),0.00364 (inactive),12.1% (inactive),21.1% (inactive)
Cc1ccc(C2C(C(=O)c3sc(C)nc3C)=C(O)C(=O)N2CCN(C)C)o1 (centres undefined),387,-7.6% (inactive),-12.7% (inactive),107%,-161% (inactive),127%,-0.351 (inactive),-4.5e-05 (inactive),0.00504 (inactive),7.21% (inactive),6.57% (inactive)
COc1cc(C(=O)Nc2nc(-c3cccs3)cs2)cc(OC)c1OC,475,-4.8% (inactive),-20.4% (inactive),98.7%,-18.4% (inactive),106%,-0.507 (inactive),-6.5e-06 (inactive),0.00722 (inactive),-6.01% (inactive),-12% (inactive)
CCOC(=O)C(NCc1ccccc1OC)(NC(C)=O)C(F)(F)F (centres undefined),279,-1.5% (inactive),14.4% (inactive),97.8%,-72.8% (inactive),125%,-0.616 (inactive),-5.3e-06 (inactive),0.00702 (inactive),5.22% (inactive),4.4% (inactive)
CCc1ccc(NC(=O)c2cccnc2)cc1,337,-3.8% (inactive),23.7% (inactive),88%,-14.1% (inactive),110%,-0.429 (inactive),-2.2e-05 (inactive),0.00479 (inactive),-27% (inactive),-80.3% (inactive)
O=C(Nc1ccon1)c1csc2c1CCCC2,332,1.2% (inactive),-60% (inactive),104%,-52.8% (inactive),107%,-0.396 (inactive),-5.9e-05 (inactive),0.00515 (inactive),-0.246% (inactive),11.9% (inactive)
O=C(c1ccc(CNS(=O)(=O)c2cccc(C(F)(F)F)c2)cc1)N1CCOCC1,237,11.8% (inactive),-1.6% (inactive),80%,14.7% (inactive),97.4%,-0.387 (inactive),-3.8e-05 (inactive),0.00478 (inactive),14.8% (inactive),16.9% (inactive)
Cc1cc2cc(CN(CC3CCCO3)C(=O)c3cnccn3)c(=O)[nH]c2cc1C (centres undefined),330,5.3% (inactive),-0.3% (inactive),107%,-22.4% (inactive),125%,-0.592 (inactive),-5.9e-05 (inactive),0.00376 (inactive),-3.76% (inactive),-3.05% (inactive)
CCOC(=O)Nc1ccc(NS(=O)(=O)c2ccc(C)cc2)cc1,342,-0.8% (inactive),-13.3% (inactive),114%,-108% (inactive),134%,-0.507 (inactive),8.9e-06 (inactive),0.00595 (inactive),1.72% (inactive),9.39% (inactive)
COC(=O)CNC(=O)COC(=O)c1cc(Cl)cc(Cl)c1N,473,4.7% (inactive),-2% (inactive),112%,-81.4% (inactive),123%,-0.41 (inactive),1.6e-05 (inactive),0.0054 (inactive),-8.86% (inactive),3.33% (inactive)
COC(=O)CSc1nc2ncc(Cl)cc2[nH]1,542,8.6% (inactive),-23.3% (inactive),106%,-49.2% (inactive),106%,-0.462 (inactive),-6.4e-05 (inactive),0.00642 (inactive),15.8% (inactive),25.3% (inactive)
CCCSc1nc(N)c(C#N)c(-c2ccc(C)cc2)c1C#N,683,10.1% (inactive),-10.3% (inactive),104%,-31.9% (inactive),141%,-0.382 (inactive),-6.2e-05 (inactive),0.00536 (inactive),3.6% (inactive),9.67% (inactive)
COc1cc(-n2nc(C)c3c2OC(N)=C(C#N)C3c2ccccc2)c(Cl)c(Br)c1O (centres undefined),490,-1.6% (inactive),2.1% (inactive),71.4%,-8.7% (inactive),108%,-0.397 (inactive),-3.5e-05 (inactive),0.00309 (inactive),18.2% (inactive),14.7% (inactive)
CCOC(=O)CC1=C(C(=O)OCC)C(c2ccc(C)o2)C(C#N)=C(N)O1 (centres undefined),339,-16.4% (inactive),15.3% (inactive),91.9%,-46.5% (inactive),94.7%,-0.625 (inactive),3.1e-06 (inactive),0.00603 (inactive),3.2% (inactive),8.99% (inactive)
